{"source": "PubChem BioAssay"}
{"biological_target": "Torsin-1A (Homo sapiens) (UniProt O14656)", "sequence (O14656 whole entry, looked up)": "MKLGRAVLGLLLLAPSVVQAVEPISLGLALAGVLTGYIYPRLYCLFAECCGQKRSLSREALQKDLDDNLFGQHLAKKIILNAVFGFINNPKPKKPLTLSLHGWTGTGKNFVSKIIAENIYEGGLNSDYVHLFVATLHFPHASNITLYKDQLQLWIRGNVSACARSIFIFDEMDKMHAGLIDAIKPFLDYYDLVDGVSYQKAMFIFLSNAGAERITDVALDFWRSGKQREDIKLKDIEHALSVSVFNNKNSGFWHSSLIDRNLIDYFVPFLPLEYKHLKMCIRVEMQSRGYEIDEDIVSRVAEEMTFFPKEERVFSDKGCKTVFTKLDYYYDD", "assay": "torsin A mutant lysate binding on microarrays – cell lysate, small-molecule microarray, COS7 lysate, 635/667 nm fluorescence, primary screen (AID 1150);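 further: score pools 667 nm emission and signal to noise measuring lysate protein binding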", "conditions": "COS7 hTOR1A mutant lysate, 635 nm fluorescence, higher = more signal"}
{"compound": "C=CCN1C(=O)[C@@]2(Cc3ccccc31)N=C(c1ccc(OCCCO)cc1)O[C@H]2c1ccccc1", "composite z-score": 0.855}
{"compound": "[N-]=[N+]=Nc1ccccc1[C@@H]1OC(c2ccc(OCCCO)cc2)=N[C@]1(CCS(=O)(=O)c1ccccc1)C(N)=O", "composite z-score": 0.91}
{"compound": "CN(C)C(=O)[C@@]1(CCS(=O)(=O)c2ccccc2)COC(c2ccc(OCCCO)cc2)=N1", "composite z-score": 2.51}
{"compound": "CCOC(=O)C[C@H]1[C@H](OC(=O)c2cc3ccccc3oc2=O)[C@@H](NC(=O)c2ccccc2)c2cc(OCCCO)ccc2N1C(=O)c1ccc2ccccc2n1", "composite z-score": 0.611}
{"compound": "C=CCOC(=O)[C@H]1[C@@H]2C(=O)O[C@@H](c3ccccc3)[C@@H](c3ccccc3)N2[C@@H](c2ccc(OCCOC(=O)[C@H]3C[C@H]4C(=O)N[C@@H](CCCCNC(C)=O)C(=O)N4[C@H]3c3cccc(OCCO)c3)cc2)[C@]12C(=O)Nc1ccccc12", "composite z-score": 0.934}
{"compound": "CC(C)C(CO)N1C(=O)[C@@H]2C3C(=O)OCCC/C=C\\[C@H]3OC23C=CCN(CCN2CCOCC2)C(=O)[C@@H]13", "note": "(stereo not given in full)", "composite z-score": -0.184}
{"compound": "O=C(NCCN1CCOCC1)C1N=C(c2ccc(OCCCO)cc2)N(c2ccccc2)O1", "note": "(stereo not given)", "composite z-score": 2.3}
{"compound": "COC(=O)[C@@]1(Cc2ccccc2)[C@H]2c3cc(C(=O)N4CCCC4)n(Cc4ccc(S(C)(=O)=O)cc4)c3C[C@H]2CN1C(=O)c1ccccc1", "composite z-score": 0.81}
{"compound": "O=C1[C@@]23C=C(Br)[C@H](C[C@@H]2CCOC3)[C@@]12CO2", "composite z-score": 0.219}
{"compound": "O=C(c1ccccc1)N1C(=O)[C@]2(COC(c3ccc(OCCCO)cc3)=N2)Cc2ccccc21", "composite z-score": 0.87}
{"compound": "Cc1nc2cc(Br)ccc2c(=O)o1", "composite z-score": 0.642}
{"compound": "CCCCC(CC)C(O)C1C=CC2C(=O)N(Cc3ccccc3)C(=O)C2N1n1cnnc1", "note": "(stereo not given)", "composite z-score": 0.606}
{"compound": "CC(C)C(O)C1C=CC2C(=O)NC(=O)C2N1Nc1ccc(Cl)cc1Cl", "note": "(stereo not given)", "composite z-score": 0.794}
{"compound": "COCCOC(=O)N1C(=O)[C@@]2(c3ccccc31)[C@H](c1ccc(O)cc1)N1[C@H](c3ccccc3)[C@H](c3ccccc3)OC(=O)[C@H]1[C@@H]2C(=O)Nc1nc2ccccc2s1", "composite z-score": 1.23}
{"compound": "CC(C)C(=C=CC[C@@H](O)c1ccc(OCCO)cc1)C[C@@H](O)COCc1ccccc1", "composite z-score": -0.208}
{"compound": "O=C1C2C=CC(C(O)Cc3ccccc3)N(n3cnnc3)C2C(=O)N1Cc1ccccc1", "note": "(stereo not given)", "composite z-score": 1.05}
{"compound": "COCCOC(=O)N1C(=O)[C@@]2(c3cc(C#Cc4ccc(OC)cc4)ccc31)[C@H](c1ccc(O)cc1)N1[C@H](c3ccccc3)[C@H](c3ccccc3)OC(=O)[C@H]1[C@@H]2C(=O)N1CCc2cc(OC)c(OC)cc2C1", "composite z-score": 0.964}
{"compound": "COc1cc2c(cc1O)C(C1CC1)N(Cc1sc3ccccc3c1Cl)CC2", "note": "(stereo not given)", "composite z-score": 0.982}
{"compound": "CC(C)C(=C=CC[C@H](O)c1ccc(OCCO)cc1)CCO", "composite z-score": 0.653}
{"compound": "CC(=O)NCCCC[C@@H]1NC(=O)[C@@H]2C[C@H](C(=O)NCCCCCNC(=O)CS)[C@H](c3cccc(OCCO)c3)N2C1=O", "composite z-score": 0.541}
{"compound": "NC(=O)NCC#Cc1ccc2c(c1)[C@]1(C(=O)N2)[C@H](c2ccc(O)cc2)N2[C@H](c3ccccc3)[C@H](c3ccccc3)OC(=O)[C@H]2[C@@H]1C(=O)O", "composite z-score": -0.914}
{"compound": "COc1cc(Br)cc(C(O)C2C=CC3C(=O)N(C)C(=O)C3N2N2CCCCC2)c1OC", "note": "(stereo not given)", "composite z-score": 0.0369}
{"compound": "COc1ccc(CCNC(=O)[C@@H]2c3ccccc3C(=O)N(Cc3ccccc3Cl)[C@H]2c2ccc(CO)cc2)cc1", "composite z-score": 0.0327}
{"compound": "CCCCN1CC=CC23O[C@@H]4C=CCCOC(=O)C4[C@H]2C(=O)N(CCCCCCO)[C@@H]3C1=O", "note": "(stereo not given in full)", "composite z-score": -1.23}
{"compound": "CCOC(=O)C[C@H]1[C@H](OC(=O)c2ccc(C(=O)c3ccccc3)cc2)[C@@H](NC(=O)c2ccccc2)c2cc(OCCCO)ccc2N1C(=O)c1ccc2ccccc2n1", "composite z-score": 0.179}
{"compound": "C=CCOC(=O)[C@H]1[C@@H]2C(=O)O[C@@H](c3ccccc3)[C@@H](c3ccccc3)N2[C@@H](c2ccc(OCCOC(=O)[C@H]3C[C@H]4C(=O)N[C@@H](CCCC[N+](C)(C)C)C(=O)N4[C@H]3c3ccc(O)cc3)cc2)[C@]12C(=O)Nc1ccc(I)cc12", "composite z-score": -0.243}
{"compound": "CC(CO)N1C(=O)[C@@H]2C3C(=O)OCCC/C=C\\[C@H]3OC23C=CCN(C(C)(C)C)C(=O)[C@@H]13", "note": "(stereo not given in full)", "composite z-score": 2.21}
{"compound": "CC1CC/C=C\\[C@H]2OC34C=CCN(C(C)(C)C)C(=O)[C@H]3N(C(C)CO)C(=O)[C@@H]4C2C(=O)O1", "note": "(stereo not given in full)", "composite z-score": -0.441}
{"compound": "COc1ccc(C#Cc2ccc3c(c2)[C@]2(C(=O)N3)[C@H](C(=O)Nc3nc4ccccc4s3)[C@H]3C(=O)O[C@H](c4ccccc4)[C@H](c4ccccc4)N3[C@@H]2c2ccc(O)cc2)cc1", "composite z-score": 0.903}
{"compound": "C=CCC(OC(C)=O)[C@@H]1[C@@H](N(Cc2ccc(-c3ccccc3)cc2)C(=O)Cc2ccc(OC)cc2)c2cc(OCCCO)ccc2N1C(=O)Cc1ccc2ccccc2c1", "note": "(stereo not given in full)", "composite z-score": 0.616}
{"compound": "CN1C(=O)C2C=CC(C(O)C#Cc3ccccc3)N(N3CCCCC3)C2C1=O", "note": "(stereo not given)", "composite z-score": 1.79}
{"compound": "C=CC(=C)[C@H]1Oc2ccccc2S(=O)(=O)N2CCC[C@@H]12", "composite z-score": -1.06}
{"compound": "C=CCC(OC(C)=O)[C@@H]1[C@@H](N(Cc2ccc(-c3cccc(C(F)(F)F)c3)o2)C(=O)c2ccc(C)cc2)c2cc(OCCCO)ccc2N1C(=O)Cc1ccc2ccccc2c1", "note": "(stereo not given in full)", "composite z-score": -0.702}
{"compound": "COCCOC(=O)N1C(=O)[C@@]2(c3cc(C#CCC(C(=O)OC)C(=O)OC)ccc31)[C@H](C(=O)N1CCN(c3ncccn3)CC1)[C@H]1C(=O)O[C@H](c3ccccc3)[C@H](c3ccccc3)N1[C@@H]2c1ccccc1OCCO", "composite z-score": 0.579}
{"compound": "CC(C)=CCCC(C)=CC(O)C1C=CC2C(=O)N(C)C(=O)C2N1Nc1ccccc1", "note": "(stereo not given)", "composite z-score": 0.178}
